Several values for one entry are separate records, joined by “and”; a condition that tells them apart may be missing. Identical values can stand only once. Unmarked numbers belong to inactive results. The list shows a part of the results. Activity calls are given as the source filed them.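 How the source made its calls, unless noted: active means mean inhibition over 43.08%, the solvent-only control mean plus 3 SD; inactive means the rest.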

As a reminder, the inhibition is the change of the read-out against control, counted positive when it falls.

The target of experiment [1] is Nuclear receptor coactivator 3 (Homo sapiens) (UniProt Q9Y6Q9). Kind of experiment: NCOA3 GAL4-fusion reporter inhibition – cell-based, luminescence, quadruplicate, confirmation (AID 588792).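 Further: 0% = DMSO treated cells and 100% = gossypol at 36 µM.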 As to conditions: HEK293 GAL4-SRC3 luciferase reporter, at 3.6 µM, active compounds read high. A general note: In a reporter assay the amount or activity of a reporter protein is the signal.
Sequence of Nuclear receptor coactivator 3 (Homo sapiens) (Q9Y6Q9 whole entry, looked up, the tested form may be a part): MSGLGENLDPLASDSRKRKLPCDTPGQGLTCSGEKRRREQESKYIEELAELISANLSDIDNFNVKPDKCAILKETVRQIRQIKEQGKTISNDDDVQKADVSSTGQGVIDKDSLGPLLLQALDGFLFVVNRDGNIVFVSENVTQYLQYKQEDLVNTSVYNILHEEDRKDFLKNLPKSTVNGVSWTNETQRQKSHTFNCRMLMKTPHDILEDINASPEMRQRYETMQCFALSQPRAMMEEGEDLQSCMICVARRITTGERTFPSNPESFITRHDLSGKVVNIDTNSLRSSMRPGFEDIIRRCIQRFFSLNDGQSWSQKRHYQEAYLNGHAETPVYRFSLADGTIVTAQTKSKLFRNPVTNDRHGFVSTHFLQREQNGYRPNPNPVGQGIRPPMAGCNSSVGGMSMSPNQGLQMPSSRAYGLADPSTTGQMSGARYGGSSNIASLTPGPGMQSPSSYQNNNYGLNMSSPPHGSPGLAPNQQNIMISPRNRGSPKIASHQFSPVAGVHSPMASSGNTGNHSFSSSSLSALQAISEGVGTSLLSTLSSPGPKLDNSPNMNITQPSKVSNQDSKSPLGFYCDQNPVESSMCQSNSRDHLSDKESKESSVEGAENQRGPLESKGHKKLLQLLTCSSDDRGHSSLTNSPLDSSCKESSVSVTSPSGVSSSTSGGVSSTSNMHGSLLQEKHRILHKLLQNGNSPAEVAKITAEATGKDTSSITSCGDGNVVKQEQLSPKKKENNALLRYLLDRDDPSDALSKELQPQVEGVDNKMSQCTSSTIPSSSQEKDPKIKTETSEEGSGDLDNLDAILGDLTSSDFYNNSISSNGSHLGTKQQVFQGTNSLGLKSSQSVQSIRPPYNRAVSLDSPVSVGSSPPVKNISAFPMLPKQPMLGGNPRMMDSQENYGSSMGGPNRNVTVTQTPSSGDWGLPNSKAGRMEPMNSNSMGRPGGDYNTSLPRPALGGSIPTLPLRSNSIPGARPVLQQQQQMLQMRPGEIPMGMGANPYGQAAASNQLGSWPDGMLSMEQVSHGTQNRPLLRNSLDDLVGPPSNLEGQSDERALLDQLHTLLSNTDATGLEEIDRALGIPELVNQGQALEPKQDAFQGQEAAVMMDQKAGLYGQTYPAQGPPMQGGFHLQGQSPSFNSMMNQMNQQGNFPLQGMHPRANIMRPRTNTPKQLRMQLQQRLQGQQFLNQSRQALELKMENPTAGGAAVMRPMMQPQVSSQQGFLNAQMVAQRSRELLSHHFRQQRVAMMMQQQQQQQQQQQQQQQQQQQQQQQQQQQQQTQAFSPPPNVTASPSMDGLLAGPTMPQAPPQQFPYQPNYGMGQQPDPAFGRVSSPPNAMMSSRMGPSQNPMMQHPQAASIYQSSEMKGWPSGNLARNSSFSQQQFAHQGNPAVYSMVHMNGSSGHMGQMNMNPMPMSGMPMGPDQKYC

The test system of experiment [2] is transactivating tegument protein VP16 (Human herpesvirus 1), Gal4-VP16 luciferase reporter. Description: repression of VP16-driven luciferase reporter – cell-based, luminescence, high throughput, counter-screen for SRC3 inhibitor project (AID 588794; in the data active means inhibition above about 30%). The note with it: mammalian cells, at 3.6 µM, active compounds read high.
Experiment [3] in a line: StAR promoter reporter inhibitors, counter-screen for LRH-1 inverse agonist project, cell-based, luminescence, high throughput (AID 651611; in the data active means inhibition above about 28%). The note with it: StAR promoter luciferase reporter counterscreen, at 3.6 µM, active compounds read high. (A counterscreen serves to expose hits that act by an unwanted route or on another target.)
Experiment [4] concerns the target Nuclear receptor subfamily 5 group A member 2 (Homo sapiens) (UniProt O00482). Kind of experiment: NR5A2 activity suppression in reporter cells – cell-based, luminescence, confirmation (AID 651613; in the data active means inhibition above about 42%;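 further: HEK293T cells co-transfected with LRH-1 and StAR promoter luciferase reporter; 0% = vehicle wells and 100% = parental cells lacking receptor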). The note with it: cell-based LRH-1 luciferase reporter, inverse agonism; at 3.6 µM; active compounds read high.
Experiment [5] has as its target Steroidogenic factor 1 (Homo sapiens) (UniProt Q13285). Description: inverse agonism at SF1 nuclear receptor – cell-based, luminescence, high throughput, counter-screen for LRH-1 inverse agonist project (AID 651614; in the data active means inhibition above about 44%;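 further: cells cotransfected with StAR promoter reporter and SF1 expression vector; 0% = vehicle on cells with receptor and 100% = vehicle on cells lacking receptor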). The note with it: cell-based SF1 luciferase reporter, at 3.6 µM, active compounds read high.
The nature of experiment [6]: compounds suppressing VP16-driven luciferase signal – cell-based, luminescence, high throughput, counter-screen for LRH-1 inverse agonist project (AID 651615; in the data active means inhibition above about 33%). The note with it: Gal4-VP16 luciferase reporter cells, at 3.6 µM, active compounds read high.
Experiment [7] deals with Photoreceptor-specific nuclear receptor (Homo sapiens) (UniProt Q9Y5X4). Description: retest of NR2E3-NCOR disrupting agonists – cell-based, luminescence, CHO-S two-hybrid, confirmation (AID 624378;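 active means average inhibition above a cutoff equal to the mean inhibition of all tested compounds plus one SD, cut at about 70% in these data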;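 further: 0% = DMSO in NR2E3 cells and 100% = DMSO in cells lacking NR2E3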). As to conditions: CHO-S mammalian two-hybrid NR2E3-NCOR, luciferase luminescence; at 3.98 µM; active compounds read high.
Sequence of Photoreceptor-specific nuclear receptor (Homo sapiens) (Q9Y5X4 whole entry, looked up): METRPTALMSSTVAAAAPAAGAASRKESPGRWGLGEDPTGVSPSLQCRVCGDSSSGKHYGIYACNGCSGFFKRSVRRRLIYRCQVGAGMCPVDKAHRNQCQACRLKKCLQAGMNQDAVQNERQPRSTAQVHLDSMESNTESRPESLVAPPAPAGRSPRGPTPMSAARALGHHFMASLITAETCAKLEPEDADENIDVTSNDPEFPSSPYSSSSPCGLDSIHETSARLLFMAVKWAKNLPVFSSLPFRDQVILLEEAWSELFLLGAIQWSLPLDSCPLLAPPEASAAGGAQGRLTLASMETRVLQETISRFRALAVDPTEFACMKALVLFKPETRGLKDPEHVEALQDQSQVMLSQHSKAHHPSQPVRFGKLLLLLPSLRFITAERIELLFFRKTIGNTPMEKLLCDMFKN
The nature of experiment [8]: nonselective effects on VP16 transactivation – cell-based, luminescence, CHO-S, high throughput, counter-screen for NR2E3 agonist project, confirmation (AID 624379;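 active means mean inhibition above a cutoff equal to the average over all tested compounds plus one standard deviation, cut at about 70% in these data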;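 further: 0% = DMSO with VP16-transfected cells and 100% = DMSO with cells lacking VP16; higher means less reporter light so more repression of VP16 activity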). The note with it: CHO-S GAL4-VP16 luciferase reporter, at 3.98 µM, active compounds read high.
The nature of experiment [9]: VP16-driven transactivation reporter suppression – cell-based, luminescence, HEK293, counter-screen for COUP-TFII antagonist project (AID 687007; in the data active means inhibition above about 13%). The note with it: HEK293 Gal4-VP16 luciferase reporter, at 8.5 µM, active compounds read high.
In experiment [10] the target is COUP transcription factor 2 (Homo sapiens) (UniProt P24468). Kind of experiment: retest of COUP-TFII reporter suppressors – cell-based, luciferase reporter, HEK293, triplicate, confirmation (AID 687008;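 active means mean inhibition over three repeats above a set limit taken from the earlier primary screen, cut at about 38% in these data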;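 further: 100% = cells given the luciferase reporter alone without the COUP-TF2 vector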). The note with it: HEK293 NGFI-A luciferase reporter, luminescence; at 8.5 µM; active compounds read high.
Sequence of COUP transcription factor 2 (Homo sapiens) (P24468 whole entry, looked up, the tested form may be a part): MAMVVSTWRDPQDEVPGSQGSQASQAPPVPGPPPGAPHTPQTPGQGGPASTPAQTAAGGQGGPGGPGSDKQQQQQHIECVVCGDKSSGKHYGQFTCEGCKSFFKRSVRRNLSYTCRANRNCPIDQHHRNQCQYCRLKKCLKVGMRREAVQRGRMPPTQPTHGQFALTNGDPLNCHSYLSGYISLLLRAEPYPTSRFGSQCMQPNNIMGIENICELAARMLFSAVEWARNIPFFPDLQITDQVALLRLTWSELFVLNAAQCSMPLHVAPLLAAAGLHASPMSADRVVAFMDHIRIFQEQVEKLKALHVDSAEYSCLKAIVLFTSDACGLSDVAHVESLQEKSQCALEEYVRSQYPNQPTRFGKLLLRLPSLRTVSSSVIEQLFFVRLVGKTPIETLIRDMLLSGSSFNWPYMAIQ
Experiment [11] has as its target Nuclear receptor coactivator 1 (Homo sapiens) (UniProt Q15788). Description: NCOA1 GAL4-fusion reporter inhibition – cell-based, luminescence, quadruplicate, confirmation (AID 588820;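 active means mean inhibition above 46.68%, the untreated control wells mean plus 3 SD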;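 further: 0% = DMSO wells and 100% = gossypol 36 µM treated wells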). The note with it: HEK293 GAL4-SRC1 luciferase reporter, at 3.6 µM, active compounds read high.
Experiment [12] is described as follows: repression of VP16-driven luciferase reporter – cell-based, luminescence, high throughput, counter-screen for SRC1 inhibitor project (AID 588824; in the data active means inhibition above about 25%). As to conditions: cell-based VP16 transactivation luciferase luminescence; at 3.6 µM; active compounds read high.
In experiment [13] the test system is transactivating tegument protein VP16 (Human herpesvirus 1). Kind of experiment: compounds suppressing VP16-driven luciferase signal – cell-based, luminescence, single concentration, counter-screen for SRC2 inhibitor project (AID 652007; in the data active means inhibition above about 36%). As to conditions: cell-based VP16 transactivation luciferase reporter, at 8.9 µM, active compounds read high.
For experiment [14], the target named is Nuclear receptor coactivator 2 (Homo sapiens) (UniProt Q15596). Kind of experiment: inhibition of GAL4-SRC2 driven luciferase expression – cell-based, luminescence, HEK293, triplicate, confirmation (AID 652008;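 active means mean inhibition above 46.5%, the solvent-only control mean plus 3 SD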;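 further: 0% = DMSO-treated cells and 100% = Gossypol at 36 µM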). The note with it: HEK293 GAL4-SRC2 luciferase reporter, at 8.9 µM, active compounds read high.
Sequence of Nuclear receptor coactivator 2 (Homo sapiens) (Q15596 whole entry, looked up, the tested form may be a part): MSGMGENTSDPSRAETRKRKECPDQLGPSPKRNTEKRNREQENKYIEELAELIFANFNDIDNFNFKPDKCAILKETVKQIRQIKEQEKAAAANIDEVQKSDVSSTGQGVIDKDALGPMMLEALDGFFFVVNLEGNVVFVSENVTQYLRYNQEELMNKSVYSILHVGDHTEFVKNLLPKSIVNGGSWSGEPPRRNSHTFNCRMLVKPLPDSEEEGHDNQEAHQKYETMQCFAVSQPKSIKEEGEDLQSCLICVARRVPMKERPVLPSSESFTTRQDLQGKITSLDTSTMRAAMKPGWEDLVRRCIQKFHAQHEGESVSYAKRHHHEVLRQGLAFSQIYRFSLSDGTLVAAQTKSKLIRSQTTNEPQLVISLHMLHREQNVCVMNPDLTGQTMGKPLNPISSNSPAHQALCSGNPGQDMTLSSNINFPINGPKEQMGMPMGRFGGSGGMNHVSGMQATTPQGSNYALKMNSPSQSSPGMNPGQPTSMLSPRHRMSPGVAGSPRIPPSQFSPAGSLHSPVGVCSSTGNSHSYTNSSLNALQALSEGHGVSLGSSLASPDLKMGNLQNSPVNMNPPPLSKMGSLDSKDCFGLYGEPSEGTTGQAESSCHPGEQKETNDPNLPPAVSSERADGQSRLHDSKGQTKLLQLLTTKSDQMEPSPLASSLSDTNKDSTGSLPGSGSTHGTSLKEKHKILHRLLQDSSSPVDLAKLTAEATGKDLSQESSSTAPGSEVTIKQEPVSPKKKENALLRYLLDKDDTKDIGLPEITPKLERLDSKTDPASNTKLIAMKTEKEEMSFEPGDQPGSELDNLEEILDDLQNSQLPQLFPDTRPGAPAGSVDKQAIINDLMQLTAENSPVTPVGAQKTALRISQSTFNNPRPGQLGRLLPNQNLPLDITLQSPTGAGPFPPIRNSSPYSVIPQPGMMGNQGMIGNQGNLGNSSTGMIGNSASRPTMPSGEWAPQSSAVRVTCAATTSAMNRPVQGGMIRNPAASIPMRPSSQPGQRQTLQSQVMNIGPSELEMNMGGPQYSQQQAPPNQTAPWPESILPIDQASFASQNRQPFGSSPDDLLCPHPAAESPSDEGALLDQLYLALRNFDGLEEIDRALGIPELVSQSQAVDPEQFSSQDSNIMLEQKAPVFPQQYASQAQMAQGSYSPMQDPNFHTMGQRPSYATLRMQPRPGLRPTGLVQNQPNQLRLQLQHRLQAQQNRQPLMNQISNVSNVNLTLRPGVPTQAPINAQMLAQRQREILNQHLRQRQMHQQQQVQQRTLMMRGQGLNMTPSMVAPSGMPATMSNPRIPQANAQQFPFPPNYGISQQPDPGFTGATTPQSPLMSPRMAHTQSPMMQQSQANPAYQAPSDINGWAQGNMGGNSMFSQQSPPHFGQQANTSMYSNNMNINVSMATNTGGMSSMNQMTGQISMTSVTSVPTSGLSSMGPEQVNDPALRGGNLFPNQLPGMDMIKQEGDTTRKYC

Sequence of Nuclear receptor subfamily 5 group A member 2 (Homo sapiens) (O00482 whole entry, looked up): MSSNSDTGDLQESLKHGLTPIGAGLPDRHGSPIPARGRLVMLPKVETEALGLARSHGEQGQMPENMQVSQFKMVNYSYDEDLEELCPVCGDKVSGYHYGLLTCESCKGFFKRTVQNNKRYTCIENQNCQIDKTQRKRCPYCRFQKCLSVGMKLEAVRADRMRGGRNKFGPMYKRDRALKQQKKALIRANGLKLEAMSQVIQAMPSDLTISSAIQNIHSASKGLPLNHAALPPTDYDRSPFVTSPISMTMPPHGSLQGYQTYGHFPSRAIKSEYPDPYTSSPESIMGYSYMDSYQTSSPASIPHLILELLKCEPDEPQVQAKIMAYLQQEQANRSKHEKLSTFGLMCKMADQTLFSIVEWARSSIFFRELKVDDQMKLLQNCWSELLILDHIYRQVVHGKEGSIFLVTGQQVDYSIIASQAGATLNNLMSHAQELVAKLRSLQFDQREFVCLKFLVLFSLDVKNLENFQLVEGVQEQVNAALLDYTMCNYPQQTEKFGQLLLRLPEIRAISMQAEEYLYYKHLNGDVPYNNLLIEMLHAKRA
Sequence of Steroidogenic factor 1 (Homo sapiens) (Q13285 whole entry, looked up, the tested form may be a part): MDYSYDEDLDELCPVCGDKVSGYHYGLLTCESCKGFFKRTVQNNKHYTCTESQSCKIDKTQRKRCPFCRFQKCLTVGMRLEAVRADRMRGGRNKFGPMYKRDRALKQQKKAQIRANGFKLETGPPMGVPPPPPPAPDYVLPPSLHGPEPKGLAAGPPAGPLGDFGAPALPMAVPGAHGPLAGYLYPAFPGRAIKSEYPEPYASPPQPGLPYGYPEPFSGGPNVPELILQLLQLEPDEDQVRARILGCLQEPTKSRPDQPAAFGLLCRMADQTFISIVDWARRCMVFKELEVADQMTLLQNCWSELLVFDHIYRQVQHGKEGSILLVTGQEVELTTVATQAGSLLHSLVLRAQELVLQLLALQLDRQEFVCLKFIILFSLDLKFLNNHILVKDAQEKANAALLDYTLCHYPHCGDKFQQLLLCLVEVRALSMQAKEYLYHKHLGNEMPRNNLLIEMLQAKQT

Consider `CCOC(=O)C(=CNc1ccc(NC2=NCC(C)S2)cc1)C(=O)OCC` (stereo not drawn), for which the inhibition in experiment [1] is 60.3% (active); in [2], 24.9%; in experiment [3] it was -39.4%; in experiment [4], 69.1% (active); in experiment [5] it was 70.9% (active); in experiment [6], 36.8% (active).
Turning to `Brc1ccc(C2=Nn3c(nnc3-c3n[nH]c4c3CCC4)SC2)cc1`, the inhibition was 26% in experiment [1]; -11.4% in [2]; 50.6% (active) in experiment [3]; 49% (active) in [4]; 51% (active) in experiment [5]; -33.2% in experiment [6].
With `C=CS(=O)(=O)N(Cc1ccccc1Br)[C@H](CO)Cc1ccccc1`, the inhibition is 24.3% in [1]; 0.02% in [2]; 20.1% in experiment [3]; 32.2% in [4]; 48.7% (active) in [5]; 23.2% in [6].
On to `C[C@H]1CCC/C=C/[C@@H]2C[C@H](O)C[C@H]2[C@H](O)[C@H](S(=O)c2ccc(O)cc2)CC(=O)O1` (stereo partly drawn), for which the inhibition is 71.7% (active) in experiment [1]; 77.6% (active) in experiment [2]; 77.7% (active) in experiment [3]; 84.4% (active) in experiment [4]; 76.6% (active) in experiment [5]; 77.6% (active) in experiment [6].
As for `CCOc1ccc(-c2c[n+]3c(n2-c2ccccc2)CCCCC3)cc1`, the inhibition is 28.4% in experiment [1]; 43.8% (active) in [2]; 22.6% in experiment [3]; 94.5% (active) in experiment [4]; 69.1% (active) in experiment [5]; 66.9% (active) in [6].
As for `c1ccc(-c2csc3ncnc(NCC4COc5ccccc5O4)c23)cc1` (stereo not drawn), the inhibition in [1] was 8.5%; in experiment [2] it was 53% (active); in experiment [3], 34.8% (active); in experiment [4] it was 57.8% (active); in experiment [5] it was 62.5% (active); in experiment [6], 60.4% (active).
For the molecule `CCCOc1ccc(Br)cc1CSC(=N)N`, the inhibition in experiment [1] is 17.9%; in experiment [2], 33.3% (active); in experiment [3] it was 9.34%; in [4], 102% (active); in experiment [5], 53.8% (active); in experiment [6], 83.7% (active).
For the molecule `Cc1ccc(C(=O)Nc2sc3c(c2C(=O)O)CCC(C)C3)o1` (stereo not drawn), the inhibition is 28% in [1]; 68.3% (active) in experiment [2]; 53.4% (active) in experiment [3]; 89.5% (active) in experiment [4]; 85.8% (active) in [5]; 77% (active) in experiment [6].
With `C[n+]1c2n(c3ccccc31)N=C(c1ccc(-c3ccccc3)cc1)CS2`, the inhibition was 36.6% in [1]; 52.8% (active) in experiment [2]; 32.7% (active) in [3]; 87.7% (active) in experiment [4]; 78.2% (active) in experiment [5]; 72.8% (active) in experiment [6].
In the case of `Cc1ccnc(NC(=O)CCCOc2cc(=O)n(C)c3ccccc23)c1`, the inhibition was 3.13% and 25% in experiment [1]; -1.88% and -14.4% in experiment [2]; 61% (active) and 59.3% (active) in experiment [3]; 91.4% (active) and 81.7% (active) in experiment [4]; 67.8% (active) and 59.8% (active) in [5]; 23.5% and 8.09% in experiment [6].
As for `O=[N+]([O-])c1ccc(O)c(/C=N/Nc2nc3ccccc3[nH]2)c1`, the inhibition in [1] was 64% (active); in experiment [2], 62.7% (active); in experiment [3], 80.6% (active); in experiment [4], 97.5% (active); in experiment [5], 84.3% (active); in experiment [6], 83% (active).
Turning to `C=CCC1(CC=C)CCCN1C(=O)c1cc(COc2ccc(-n3cncn3)cc2)on1`, the inhibition was 5.51% in [1]; 30.2% (active) in experiment [2]; 97.4% (active) in [7]; 86.5% (active) in experiment [8]; -1.01% in [9]; 49.6% (active) in experiment [10].
As to `Nc1cc(Cc2ccccc2)ccc1O`, the inhibition in experiment [1] is -9.82%; in [2] it was -12.4%; in [3], 9.01%; in experiment [4], 25.7%; in [5], 33.2%; in experiment [6] it was -10.3%.
With `Cc1ccc(C(=O)Nc2sc3c(c2C(=O)O)CCCC3)o1`, the inhibition in experiment [1] is 17.1%; in [2] it was 40% (active); in experiment [3], 32.5% (active); in [4], 75.9% (active); in experiment [5] it was 78.6% (active); in experiment [6], 61.7% (active).
Take `COc1ccc(Nc2ccncc2[N+](=O)[O-])cc1`: the inhibition was 41.1% in experiment [1]; 27.4% in [2]; 13.4% in [3]; 75.5% (active) in experiment [4]; 64.4% (active) in experiment [5]; 39.3% (active) in [6].
For `COC1C(=O)CCC2(CO2)C1(O)C1(C)OC1CC=C(C)C` (stereo not drawn), the inhibition was 39.3% in experiment [1]; 40.8% (active) in [2]; 33.8% (active) in experiment [3]; 43% (active) in experiment [4]; 39.6% in [5]; 42% (active) in [6].
Consider `O=C(NC1CCCCCCC1)c1cc(COc2ccc3ncccc3c2)on1`, for which the inhibition in experiment [1] was 17.3%; in experiment [2], 40.2% (active); in experiment [3] it was 25.3%; in experiment [4], 55% (active); in [5], 54.8% (active); in experiment [6] it was 51.6% (active).
As to `C=CCSc1nsc(NC(=O)Nc2cccc(C(C)=O)c2)n1`, the inhibition in experiment [1] is 44% (active); in experiment [2] it was 31.2% (active); in experiment [11], 46.4%; in experiment [12], 27.2% (active); in [13], -25.7%; in experiment [14], 17.3%. The inhibition was -25.6% in [9] and 2.43% in experiment [10].
In the case of `COc1ccc(C(=O)C2CCCN(Cc3cccn3-c3ccc(Cl)cn3)C2)c(OC)c1` (stereo not drawn), the inhibition in experiment [1] is 17.1%; in [2], 25.5%; in [3], 19%; in experiment [4] it was 47.7% (active); in [5], 47.4% (active); in [6] it was 41.2% (active).
Regarding `O=C(OC12CC3CC(CC(C3)C1)C2)c1ccc(NCc2cc(O)ccc2O)cc1`, the inhibition in experiment [1] is 89.3% (active); in experiment [2] it was 59.6% (active); in experiment [7], 78.1% (active); in experiment [8], 18.6%; in [3], 66.5% (active); in experiment [4] it was 82.9% (active). Moreover, the inhibition in [5] is 80.2% (active); in experiment [6] it was 86% (active); in [13], 95.5% (active); in [14], 96.4% (active); in experiment [9], 79.4% (active); in [10], 103% (active).
Turning to `N#CC(c1cccc(Cl)c1)c1ccc2c(C(F)(F)F)cc(C(F)(F)F)nc2n1` (stereo not drawn), the inhibition in [1] is 59.4% (active); in experiment [2], 84% (active); in experiment [3], 82.3% (active); in [4], 107% (active); in [5], 95.5% (active); in experiment [6], 88.9% (active).
`O=c1oc2ccccc2cc1-c1cn(-c2ccccc2)c(=S)[nH]1`: the inhibition in [1] was 11%; in experiment [2], 23.1%; in experiment [11], -68.1%; in experiment [12], -22.7%; in experiment [9] it was 46.9% (active); in experiment [10], 60.8% (active).
Take `CCOc1ccc(OCc2ccc(C(=O)NN=Cc3ccc[nH]3)cc2)cc1`: the inhibition in [1] is 38.9%; in [2] it was 78.4% (active); in experiment [3], 76.2% (active); in [4], 104% (active); in [5], 90.6% (active); in experiment [6] it was 87.1% (active).
As to `COc1ccc2c(c1OC)C(=O)N1c3ccccc3C(=O)N(c3ccccc3F)C21` (stereo not drawn), the inhibition in experiment [1] is 17.7%; in [2], 10.7%; in [3] it was 53.5% (active); in experiment [4] it was 48.5% (active); in experiment [5] it was 54.1% (active); in experiment [6], 16.9%.
With `CC(=NNC(=S)N1CCCC1)c1ccccn1`, the inhibition was 54.1% (active) in experiment [1], 64.5% (active) in experiment [2] and 66.4% (active) in experiment [12].
As to `CC(C)(C)Nc1nc(-c2ccccn2)nc2ccccc12`, the inhibition in experiment [1] was 35%; in experiment [2], 43.1% (active); in [7] it was 99.2% (active); in [8], 49.7%; in experiment [3], 69.1% (active); in experiment [4], 85.6% (active). Besides, the inhibition in experiment [5] is 84.7% (active); in experiment [6], 63.9% (active).

(Values after PubChem BioAssay.)
